In the library only some 12% were active in any assay of this set; here they are far more common.
Sfp inh = Sfp phosphopantetheinyl transferase inhibition | Q9F4F7 | Biochemical Sfp PPTase activity, qHTS | Potency, µM, without a hit: largest response in the series, negative = inhibition, actives largely listed as inhibitors | hit rate 3.5% among 310,000 | AID 1490;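 note: the enzyme is Sfp with the accession as filed and its product quenches rhodamine fluorescence; 0% = enzyme reaction without inhibitor and -100% = no enzyme wells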
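Buffer: 50 mM Hepes-Na pH 7.6, 10 mM MgCl2, 0.01% Nonidet P-40, 0.01% BSA. Enzyme 15 nM, pre-exposed to compound 15 min; substrates then added and fluorescence change tracked over 30 min.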
JMJD2A Tudor = blocks the human JMJD2A Tudor domain; AlphaScreen JMJD2A-Tudor / H3K4me3 peptide binding; Potency, µM (top dose mostly 114 µM), without a hit: at the top dose activity change, negative = inhibition, hits mostly inhibitors; hit rate 4.4% among 390,000; note: % is set by controls: 0 for no effect and ±100 for the full control effect; nearly all actives have a fitted effect of over 50% in size
G9a block = blocks human histone lysine methyltransferase G9a | Q96KQ7 | G9a H3K9 monomethylation, AlphaScreen, 2 h | Potency, µM (series often up to 102 µM), for the others: top-dose activity, negative = inhibition, actives largely listed as inhibitors | hit rate 8.8% among 350,000 | AID 504332; note: % is set by controls: 0 for no effect and ±100 for the full control effect; nearly all actives have a fitted effect of over 75% in size
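Methyltransferase reactions run at room temperature for 2 h (20 nM enzyme, 500 nM biotin-H3K9 peptide, 20 uM SAM) after a 15 min compound preincubation; product detected by AlphaScreen beads and anti-H3K9me1 antibody.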
BAZ2B block = inhibitors of human BAZ2B bromodomain. Q9UIF8. AlphaScreen BAZ2B-H3K14Ac peptide displacement. Potency, µM (highest dose often 114 µM), without a hit: at the top dose activity change, negative = inhibition, actives largely listed as inhibitors. hit rate 4.4% among 360,000; note: % is set by controls: 0 for no effect and ±100 for the full control effect; nearly all actives have a fitted effect of over 60% in size
Target sequence (Q9UIF8 whole entry, looked up): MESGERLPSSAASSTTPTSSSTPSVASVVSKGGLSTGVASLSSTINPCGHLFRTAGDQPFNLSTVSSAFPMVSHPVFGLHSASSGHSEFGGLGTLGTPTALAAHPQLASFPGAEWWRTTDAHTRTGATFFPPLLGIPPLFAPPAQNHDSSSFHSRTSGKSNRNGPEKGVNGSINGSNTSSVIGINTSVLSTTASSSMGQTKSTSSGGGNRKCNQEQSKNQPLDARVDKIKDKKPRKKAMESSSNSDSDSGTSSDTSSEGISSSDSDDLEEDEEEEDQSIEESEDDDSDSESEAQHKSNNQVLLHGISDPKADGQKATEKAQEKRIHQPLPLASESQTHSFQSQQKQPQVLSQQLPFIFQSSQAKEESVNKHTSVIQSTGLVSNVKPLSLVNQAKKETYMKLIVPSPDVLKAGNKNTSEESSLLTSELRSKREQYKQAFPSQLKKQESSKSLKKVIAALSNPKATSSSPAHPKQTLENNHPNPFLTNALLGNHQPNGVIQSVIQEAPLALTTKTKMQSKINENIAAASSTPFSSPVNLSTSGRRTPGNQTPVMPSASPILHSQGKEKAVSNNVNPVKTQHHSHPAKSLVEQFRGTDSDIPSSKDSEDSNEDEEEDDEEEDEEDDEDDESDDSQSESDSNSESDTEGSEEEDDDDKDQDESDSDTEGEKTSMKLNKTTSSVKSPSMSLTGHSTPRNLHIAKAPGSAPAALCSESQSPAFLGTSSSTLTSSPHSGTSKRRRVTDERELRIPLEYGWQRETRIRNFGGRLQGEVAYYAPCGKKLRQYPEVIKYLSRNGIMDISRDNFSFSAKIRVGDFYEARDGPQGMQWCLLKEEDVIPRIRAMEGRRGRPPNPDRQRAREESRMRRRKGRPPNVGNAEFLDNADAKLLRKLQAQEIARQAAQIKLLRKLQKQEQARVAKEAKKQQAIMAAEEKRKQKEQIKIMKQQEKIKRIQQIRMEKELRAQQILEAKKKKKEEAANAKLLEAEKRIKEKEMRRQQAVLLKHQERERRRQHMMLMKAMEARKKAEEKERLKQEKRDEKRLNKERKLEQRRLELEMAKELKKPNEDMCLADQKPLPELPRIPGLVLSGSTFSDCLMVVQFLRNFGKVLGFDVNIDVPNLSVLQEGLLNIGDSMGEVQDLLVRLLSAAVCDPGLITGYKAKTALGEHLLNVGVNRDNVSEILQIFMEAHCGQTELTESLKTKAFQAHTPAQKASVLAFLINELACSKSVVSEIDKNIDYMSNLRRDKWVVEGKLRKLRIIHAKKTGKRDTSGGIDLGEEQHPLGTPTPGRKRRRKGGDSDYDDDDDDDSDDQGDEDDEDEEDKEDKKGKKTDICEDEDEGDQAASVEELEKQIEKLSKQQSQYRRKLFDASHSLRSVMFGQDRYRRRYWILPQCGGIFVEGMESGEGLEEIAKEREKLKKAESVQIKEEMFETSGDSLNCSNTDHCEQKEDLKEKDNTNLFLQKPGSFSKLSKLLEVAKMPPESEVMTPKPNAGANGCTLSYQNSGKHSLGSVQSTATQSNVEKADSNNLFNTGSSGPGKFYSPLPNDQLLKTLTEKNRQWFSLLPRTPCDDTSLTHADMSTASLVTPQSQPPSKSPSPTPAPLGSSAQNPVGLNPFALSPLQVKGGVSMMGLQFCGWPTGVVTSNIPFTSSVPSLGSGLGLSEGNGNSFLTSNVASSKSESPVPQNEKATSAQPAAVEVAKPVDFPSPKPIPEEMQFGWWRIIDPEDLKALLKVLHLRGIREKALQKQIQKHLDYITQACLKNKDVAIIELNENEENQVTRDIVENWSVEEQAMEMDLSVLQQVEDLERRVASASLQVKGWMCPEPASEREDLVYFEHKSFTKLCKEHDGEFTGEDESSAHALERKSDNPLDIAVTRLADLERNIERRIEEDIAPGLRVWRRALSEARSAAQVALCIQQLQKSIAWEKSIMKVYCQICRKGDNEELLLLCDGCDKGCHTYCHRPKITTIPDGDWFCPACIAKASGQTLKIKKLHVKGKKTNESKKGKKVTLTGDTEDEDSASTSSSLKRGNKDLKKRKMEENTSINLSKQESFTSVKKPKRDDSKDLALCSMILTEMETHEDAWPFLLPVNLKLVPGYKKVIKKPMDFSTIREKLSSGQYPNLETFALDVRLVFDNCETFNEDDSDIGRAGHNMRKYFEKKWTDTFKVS
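AlphaScreen displacement of biotin-H3(5-23)K14Ac peptide (50 nM final) from BAZ2B (50 nM final) in PBS pH 7.4, 0.01% Tween-20; complex preformed 30 min RT, then compounds (top 110 uM) 30 min RT, beads 20 min dark.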
HP1b chromo inh = blocks HP1-beta chromodomain binding to methylated histone tails | P83916 | AlphaScreen HP1-beta / biotin-H3K9me3 peptide binding | Potency, µM (doses to about 114 µM), for inactives: at the top dose activity change, negative = inhibition, actives largely listed as inhibitors | hit rate 0.56% among 390,000; note: nearly all actives have a fitted effect of over 70% in size
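AlphaScreen: HP1-beta (50 nM) preformed 30 min with biotin-H3(1-18)K9me3 peptide (50 nM) in PBS pH 7.4, 0.01% Tween-20. Compound added for 30 min at RT, then streptavidin donor/nickel chelate acceptor beads (10 ug/mL) for 30 min.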
An asterisk follows results filed as active; ? = inconclusive; nt = no result given; ! = not active in a repeat; [ ] = dose if it differs, or a comment. Calls come from the whole dose curve; as a rule, active = well fitted curve in the direction sought with a large enough effect; inconclusive = small, poorly fitted or top-dose-only effect, or another doubt; inactive = no such curve, though single readings can be large; an effect the other way counts as inactive or inconclusive. Potency is the fitted concentration of half-maximal effect.

SMILES | Sfp inh | JMJD2A Tudor | G9a block | BAZ2B block | HP1b chromo inh
Oc1c(Br)cc(Cl)cc1C=Nc1ccc(N2CCOCC2)cc1 | -5% | -19% | ? | -13% | 33%
Cc1[nH]n(-c2ccccc2)c(=O)c1C=NCc1ccco1 | 13% | nt | ? | -33% | nt
COc1cc(O)c(NC(C)=O)c2nonc12 | 35µM* | -35% | 22µM* | 7% | 21%
Cc1cc(C(=O)N/N=C/c2cccc([N+](=O)[O-])c2)c(C)n1-c1ccccc1 | 4% | -3% | 17%[59 µM] | -1% | 11%
CCOC(=O)NC1(C(F)(F)F)N=C(c2ccccc2)NC1=O (centres undefined) | 11% | 5% | 10%[12.7 µM] | 2% | 30%
CC1CCN(Cc2nnnn2CCCC(=O)NCCN2CCOCC2)CC1 | 18% | -9% | -3% | -2% | 21%
O=C1Nc2ccccc2/C1=C/C(=O)c1cccs1 | 45µM* | -27%[57.1 µM] | ? | 35µM* | -25%
CC(C)CNC(=O)C(=O)NCCCN1CCOCC1 | 7% | -5% | nt | -8% | -11%
Cc1cc(C)n(CC(O)Cn2c3ccc(Cl)cc3c3cc(Cl)ccc32)c(=O)n1 (centres undefined) | -1% | -31% | -11%[59 µM] | -23% | -6%
CCOc1ccc(NC(=O)CN2CCN(CC(=O)Nc3ccc(C(N)=O)cc3)CC2)cc1 | 5% | 5% | 50µM* | 2% | 32%
CCn1c(N)c(C(=O)NCC2CCCO2)sc1=S (centres undefined) | 18µM* | ? | -119%[12.7 µM] | 79µM* | 11µM*
CSc1nc2sc3c(c2c(=O)n1C)CCC3 | -3% | -6% | nt | -13% | 29%
CC(=O)NC(c1ccc(Cl)cc1)c1c(O)ccc2ccc(O)cc12 (centres undefined) | 10% | -34% | 40µM* | -27% | 4%
O=C(CN1CCN(c2ccc(O)cc2)CC1)NC(c1ccccc1)c1ccccc1 | 10µM* | 50µM* | 7.9µM* | ? | ?
COC(=O)c1c(NC(=O)CCCOc2ccc(C(C)(C)C)cc2)sc2c1CCC(C)C2 (centres undefined) | nt | -13% | 5%[59 µM] | 3% | 21%
CCc1nnc(NS(=O)(=O)c2ccc(NC(=S)NC(=O)c3ccc(F)cc3)cc2)s1 | 4% | -27% | -8%[59 µM] | ? | -12%
CCc1nnc(N/N=C/c2cc(C)c(C)cc2C)n1N | -17% | -12% | 79µM* | 1% | 40%
Cc1sc2nc(CC(=O)N3CCCC3)[nH]c(=O)c2c1C | ? | 1% | 28µM* | -1% | -9%
COc1ccc(/C=C/C(=O)c2c(OC)cc(O)cc2OC)cc1 | -25% | nt | nt | nt | nt
COc1ccc(C(=O)/C=C/C(=O)N(Cc2ccccc2)C(C(=O)NC2CCCCC2)c2ccncc2)c(O)c1 (centres undefined) | -2% | -30% | 4%[59 µM] | ? | 15%
Cc1cc(C)nc(SC/C=C/c2ccccc2)n1 | 89µM* | 96% | nt | 14% | 202%
O=C(/C=C/c1ccccc1)c1ccc(NC2=NCCCS2)cc1 | -13% | ? | ? | ? | -30%
COC(=O)c1nnn(-c2nonc2N)c1CSc1ccc(Cl)cc1 | 15% | 2% | -12%[59 µM] | -28% | 13%
CC1CCc2nc3ccc(S(=O)(=O)N4CCC(C(=O)N5CCCCCC5)CC4)cc3c(C(=O)O)c2C1 (centres undefined) | 13% | -16% | 45µM* | -21% | -8%
CCC(NC(=O)Nc1nnc(C(F)(F)F)s1)(C(F)(F)F)C(F)(F)F | 39% | -2% | ? | 15% | 32%
SMILES | Sfp inh | JMJD2A Tudor | G9a block | BAZ2B block | HP1b chromo inh
O=[N+]([O-])c1ccc(N2CCN(c3ccc(F)cc3)CC2)nc1 | 11% | -21% | 0% | -2% | 40%
Cc1ccc(C(=O)NCCCNC(=O)c2ccco2)cn1 | 16% | -3% | -7%[59 µM] | 0% | 1%
N#Cc1cc2cc3c(cc2nc1SCC(=O)N1CCCC1)OCCO3 | -3% | -12% | 28µM* | -2% | 18%
CC(=O)Nc1ccc(NC(=O)c2nc(-c3ccccc3)oc2C)cc1 | -9% | -15% | -31% | -24% | 12%
O=C(NC1CCCCC1)c1ccc(CSc2nc3ccncc3n2Cc2ccccc2F)cc1 | nt | -20% | -30%[59 µM] | -9% | 47%
Cc1cc(NC(=O)CSc2nnc(C3COc4ccccc4O3)n2N)no1 (centres undefined) | ? | -19%[11.4 µM] | ? | -18% | -7%
C=CCOc1ccc(C(=O)Nc2ccccc2C(=O)NCc2cccnc2)cc1 | -7% | -19% | 71µM* | -12% | 8%
CN(C(=O)c1sc2nc(N3CCOCC3)c3c(c2c1N)CCCC3)c1ccccc1 | ? | 4% | ? | 3% | 40%
Cn1c(-c2ccc(=O)[nH]c2)nc2ccccc21 | 18µM* | -14%[11.4 µM] | nt | 9% | 27%
COc1ccc(-c2cnnc(N/N=C/c3ccc(C)o3)n2)cc1 | 23% | 14µM* | 22% | -3% | -21%
NNC(=S)NC1CCS(=O)(=O)C1 (centres undefined) | 8.9µM* | ? | nt | 16% | ?
COC(=O)c1cc2c(n(Cc3ccccc3)c1=O)CCCC2=O | nt | -8% | nt | nt | 28%
Cc1nn(C)c(C)c1NC(=O)c1cnn2c(C(F)F)cc(-c3ccccc3)nc12 | 10% | nt | 36% | -24% | nt
CC1=NN(C(N)=S)C(=O)C1N=Nc1ccc(F)cc1 (centres undefined) | -26% | -14% | ? | 0% | 39%
O=C(CCOc1ccccc1)N(Cc1cccnc1)c1nc2c(Cl)cccc2s1 | nt | -23% | ? | -9% | 21%
CC1(C)Cc2c(c(-c3ccccc3)nc3sc4c(=O)[nH]c(=S)[nH]c4c23)CO1 | 1% | ? | nt | -7% | 27%
Cc1ccc(S(=O)(=O)N2CCN(C(=O)CSc3nnc(C)c(=O)[nH]3)CC2)cc1 | -11% | -20% | 56µM* | 2% | 46%
C[C@@H](CCc1ccc(O)cc1)NCCc1ccc(O)c(O)c1 | 56µM*! | nt | 1%[21.5 µM] | nt | nt
NC(=O)COc1ccc(C(=O)/C=C2/C(=O)Nc3ccccc32)cc1 | -6% | ? | 79µM* | -15% | -4%
Cc1cc(NC(=O)CSc2nnc(-c3ccc([N+](=O)[O-])cc3)o2)no1 | 17% | 89µM* | 77% | 22µM* | 47%
COC(=O)C1=C(C)N(Cc2ccccc2)C(=NCC2CC2)N[C@H]1c1ccc(Br)cc1 | 56µM* | nt | nt | ? | nt
CC(=O)Nc1ccc(C(=O)N2CCCc3ccccc32)cc1 | 11% | 4% | 67% | -22% | 17%
CCc1ccc2[nH]c(=O)c(C3C(C#N)=C(N)Oc4c3ccc3cccnc43)cc2c1 (centres undefined) | -26% | ? | -4%[59 µM] | ? | 13%
CCCCOc1ccc(OCCNC(=O)C2CCCN2C(=O)Nc2ccccc2)cc1 (centres undefined) | -3% | -11% | -10% | -8% | 17%
COc1ccc(C2Nc3ccccc3C(=O)N2Cc2ccco2)cc1COc1c(C)cccc1C (centres undefined) | nt | ? | nt | nt | 38%
Nc1nc(SCc2ccccc2)ns1 | ? | 79µM* | 4µM* | 5% | ?
